Target: PUM1 PUF domain R1-SGE (Homo sapiens, UniProt Q14671 828-1176, R864G;Q867E)
Assay: yeast three-hybrid, YBZ-1, SC-Leu-His + 0.5 mM 3-AT, 4 days
Conditions: tags: N-Gal4 AD-HA kept; label: inside an RPR1-promoter hybrid RNA with tandem MS2 sites; ssRNA
Procedure, shortened: (§1)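 The interaction score is the logarithmic change in variant frequency from input to selection. It uses log2, with a pseudocount of 1 for absent variants, and frequencies came from PCR-amplified, Illumina-sequenced repeat regions. The libraries were Pumilio-1 PUF domains randomized at the three base-contacting residues per repeat, co-expressed with matching RNA elements in strain YBZ-1 (LexA–MS2 coat fusion, HIS3 reporter). Plating lasted four days on SC-Leu (input) or SC-Leu-His + 0.5 mM 3-AT (selection).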

PUM1 PUF domain R1-SGE, sequence (Q14671 828-1176 R864G/Q867E): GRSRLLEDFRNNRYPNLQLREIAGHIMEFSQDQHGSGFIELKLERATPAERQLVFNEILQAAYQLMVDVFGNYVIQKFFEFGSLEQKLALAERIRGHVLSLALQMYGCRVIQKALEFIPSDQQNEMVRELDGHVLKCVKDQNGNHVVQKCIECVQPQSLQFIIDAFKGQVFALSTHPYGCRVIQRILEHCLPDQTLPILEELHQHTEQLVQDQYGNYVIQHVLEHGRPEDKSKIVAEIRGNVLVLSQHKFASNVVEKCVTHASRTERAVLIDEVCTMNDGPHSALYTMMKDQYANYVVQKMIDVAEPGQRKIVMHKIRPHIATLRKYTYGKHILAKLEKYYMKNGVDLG

| Sequence | binding signal |
| --- | --- |
| GGCUAGAACUAGUGGAUCCCCCGGCGCCCGGCGGCUCGAGCCCGGGUAAGUGUAAAUCGUCUGCAUGCCGCCGGGCGCCAUGCCUGCAGGUCGACUCUAGAAAACAUG | 1.55 log2 enrichment (interaction score) |
| GGCUAGAACUAGUGGAUCCCCCGGCGCCCGGCGGCUCGAGCCCGGGUAAGUGUAAAUUGUCUGCAUGCCGCCGGGCGCCAUGCCUGCAGGUCGACUCUAGAAAACAUG | 3.87 log2 enrichment (interaction score) |
| GGCUAGAACUAGUGGAUCCCCCGGCGCCCGGCGGCUCGAGCCCGGGUAAGUGUAAAUGGUCUGCAUGCCGCCGGGCGCCAUGCCUGCAGGUCGACUCUAGAAAACAUG | 5.2 log2 enrichment (interaction score) |

Target: PUM1 PUF domain R4-ARS (Homo sapiens, UniProt Q14671 828-1176, N971A;H972R;Q975S)
Sequence (Q14671 828-1176 N971A/H972R/Q975S): as the sequence (Q14671 828-1176 R864G/Q867E) above, with G37R, E40Q, N144A, H145R, Q148S counted along it
Assay: as above
Conditions: tags: N-Gal4 AD-HA kept; label: inside an RPR1-promoter hybrid RNA with tandem MS2 sites; ssRNA
Procedure, shortened: as §1

| Sequence | binding signal |
| --- | --- |
| GGCUAGAACUAGUGGAUCCCCCGGCGCCCGGCGGCUCGAGCCCGGGUAAGUGUACAUAGUCUGCAUGCCGCCGGGCGCCAUGCCUGCAGGUCGACUCUAGAAAACAUG | 3.28 log2 enrichment (interaction score) |
| GGCUAGAACUAGUGGAUCCCCCGGCGCCCGGCGGCUCGAGCCCGGGUAAGUGUAAAUAGUCUGCAUGCCGCCGGGCGCCAUGCCUGCAGGUCGACUCUAGAAAACAUG | 4.61 log2 enrichment (interaction score) |
| GGCUAGAACUAGUGGAUCCCCCGGCGCCCGGCGGCUCGAGCCCGGGUAAGUGUAUAUAGUCUGCAUGCCGCCGGGCGCCAUGCCUGCAGGUCGACUCUAGAAAACAUG | 2.12 log2 enrichment (interaction score) |

Target: PUM1 PUF domain R4-CPG (Homo sapiens, UniProt Q14671 828-1176, N971C;H972P;Q975G)
Sequence (Q14671 828-1176 N971C/H972P/Q975G): as the sequence (Q14671 828-1176 R864G/Q867E) above, with G37R, E40Q, N144C, H145P, Q148G counted along it
Assay: as above
Conditions: tags: N-Gal4 AD-HA kept; label: inside an RPR1-promoter hybrid RNA with tandem MS2 sites; ssRNA
Procedure, shortened: as §1

| Sequence | binding signal |
| --- | --- |
| GGCUAGAACUAGUGGAUCCCCCGGCGCCCGGCGGCUCGAGCCCGGGUAAGUGUACAUAGUCUGCAUGCCGCCGGGCGCCAUGCCUGCAGGUCGACUCUAGAAAACAUG | 2.44 log2 enrichment (interaction score) |
| GGCUAGAACUAGUGGAUCCCCCGGCGCCCGGCGGCUCGAGCCCGGGUAAGUGUAAAUAGUCUGCAUGCCGCCGGGCGCCAUGCCUGCAGGUCGACUCUAGAAAACAUG | 4.34 log2 enrichment (interaction score) |
| GGCUAGAACUAGUGGAUCCCCCGGCGCCCGGCGGCUCGAGCCCGGGUAAGUGUAUAUAGUCUGCAUGCCGCCGGGCGCCAUGCCUGCAGGUCGACUCUAGAAAACAUG | 3.14 log2 enrichment (interaction score) |
